In all, about 370,000 compounds went through this assay and about 3,300 (0.89%) were called active.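 Rule for the calls: active = activation above the mean of all tested compounds plus 3 SD, computed per campaign excluding outliers beyond control limits (cut at about 13% in these data); inactive = the rest.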 What follows is part of a selection rich in actives, with near analogues and random picks from the rest.
Biological target: Kallikrein-7 (Homo sapiens) (UniProt P49862)
Experiment: activation of human kallikrein-7 proenzyme – biochemical, fluorescence intensity, primary screen (AID 652039)
Conditions: purified proKLK7, EDANS-DABCYL substrate fluorescence; at 7 µM; hits give high values; 100% is mature enzyme control, 0% vehicle

Kallikrein-7 (Homo sapiens), sequence (P49862 whole entry, looked up): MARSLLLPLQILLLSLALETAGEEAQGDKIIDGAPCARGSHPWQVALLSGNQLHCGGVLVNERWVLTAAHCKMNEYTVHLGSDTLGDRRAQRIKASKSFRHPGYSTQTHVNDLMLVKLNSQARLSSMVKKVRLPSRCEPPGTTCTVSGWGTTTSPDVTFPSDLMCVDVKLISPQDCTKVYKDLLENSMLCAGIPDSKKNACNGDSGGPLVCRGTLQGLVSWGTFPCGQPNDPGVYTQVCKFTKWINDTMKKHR

activation, active:
NC(N)=Nc1nc(-c2ccccc2)c2cc(Cl)ccc2n1 14.3%, CN1c2ccccc2-c2nc3ccccc3n2C1c1ccco1 (centres undefined) 35.6%, Oc1ccc2ccc3cccc[n+]3c2c1 16.2%, Cc1cc(N2CCOCC2)nc2ccc(NC(=S)N3CCN(Cc4ccccc4)CC3)cc12 16.8%, Cc1cccn2c(=O)c3cc(C#N)c(=O)n(CCCN4CCOCC4)c3nc12 39.9%, Cc1cc(C)c2nc3nc(C)cc(C)c3c(N)c2c1 52.6%, CC(C)(C)OC(=O)c1c(N)n(CCCN2CCCC2=O)c2nc3ccccc3nc12 62.5%, CCOC(=O)C1=C(O)/C(=C/c2ccc(OCC(=O)Nc3ccc(C)cc3)cc2)N=C1C 31.9%, CC1CC(C)CN(S(=O)(=O)c2cccc(C(=O)N3C(=O)c4cccc(N)c4C3=O)c2)C1 (centres undefined) 20.5%

activation, inactive:
CCN1CCN(C(=O)CN(C)S(=O)(=O)c2ccc(OC)cc2)CC1 -0.44%, Cc1cc(C(=O)NN=C/C=C/c2ccco2)n[nH]1 0.51%, Cc1cc2oc3ccc(NCCC4CCCN4C)cc3c(=O)c2cc1C (centres undefined) 0.31%, CC(=O)OCCN1CCCC12CCC(c1ccccc1)CC2 (centres undefined) -0.5%, CC(NCc1ccco1)C(=O)N1CCCCC1 (centres undefined) 0.56%, CC(=O)c1ccc(NC(=O)CSc2nc3ccccc3c(=O)n2CCCN2CCOCC2)cc1 0.28%, Cc1ccc(CCNC(=O)c2ccc3nc4ccccc4c(=O)n3c2)cc1 -5.82%, COc1ccccc1C(=O)CSc1nnc(-c2ccccn2)n1-c1ccccc1 0.13%, CC(=O)Nc1cc(-c2ccccc2F)cn2c(-c3cccc(C(F)(F)F)c3)cnc12 -0.51%, O=C(C1CCN(S(=O)(=O)c2ccccc2)CC1)N1CCN(C2CCCCC2)CC1 0.53%, Cc1cc(C)cc(NC(=O)N2CCC(N(C)CCC(C)C)CC2)c1 -0.07%, COc1ccc(CCNC(=O)COc2cc(C)cc3oc(=O)c(C)c(C)c23)cc1OC -0.02%, COc1ccccc1C(=O)Nn1c(-c2cccs2)nc2ccccc2c1=O -0.4%, CCCCC(=O)Nc1ccc(C(=O)NCCCn2ccnc2)cc1 0%, Cc1ccc(-c2nc(C3CCCN(S(=O)(=O)c4ccc(Br)s4)C3)no2)cc1 (centres undefined) 0.38%, Cc1cc(C)nc(Nc2n[nH]c(-c3ccccc3N)n2)n1 6.37%, CN1CCCc2nc(-c3ccccc3)ccc21 7.88%, COc1ccc(C2CC(c3cccs3)Nc3nnnn32)cc1 (centres undefined) 0.65%, COc1cccc(/C=C/C(=O)Nc2ccc3c(c2)OCCO3)c1 -0.23%, O=c1[nH]c(CN2CCOCC2)nc2scc(-c3ccccc3)c12 -0.59%, C#CCNC(=O)C[C@H]1C[C@@]2(C(=O)OC)C(=C[C@H](C(C)C)O[C@@H]2C2CC2)N(Cc2ccco2)C1=O 0.24%, O=C1NC(c2ccncc2)Nc2sc3c(c21)CCCC3 (centres undefined) 1.14%, Cc1nn2c(=O)cc(COC(=O)c3ccc(NC(=O)C(C)(C)C)cc3)nc2s1 -0.47%, CN(C(=O)CCn1c(=S)oc2ccccc21)C1CCCCC1 -0.28%, CCc1nc(Nc2ccc3nccnc3c2)c2oc3ccccc3c2n1 -2.9%, COC(=O)[C@]12C[C@H](CC(=O)NCc3ccccc3)C(=O)N(CCC3=CCCCC3)C1=C[C@H](C(C)C)O[C@@H]2C1CC1 0.56%, CCCCNC(=O)C[C@H]1C(=O)N(Cc2ccc(OC)cc2)C2=CCCC[C@@]21C(=O)OCC -0.1%, Cc1cc(-c2nnc(SCC(=O)Nc3ccc(S(N)(=O)=O)cc3)n2N)n[nH]1 -0.95%, Cc1ccc(NC(=O)Nc2cc(C)nn2-c2ccccc2)cc1 0.53%, CN(CCc1ccccn1)C1CCCN(S(=O)(=O)c2ccccc2Cl)C1 (centres undefined) 0%, Cc1ccc(Cn2c(C)c3cnn(CC(=O)NCCN4CCOCC4)c(=O)c3c2C)cc1 0%, O=C(c1ccncc1)N1CC[C@H]2[C@H](CCCN2Cc2ccc(F)cc2)C1 0.94%, CN(CC(=O)Nc1ccc(Cl)cc1)CC(=O)Nc1cccc2ccccc12 0.06%, C[C@@H](Nc1nc(-c2ccccc2)nc2c1oc1ccccc12)C(=O)O -0.64%, CN(C(=O)C1CCOC1)c1nnc(-c2cccnc2)s1 (centres undefined) 1.7%

Reference: PubChem BioAssay AID652039 (The Scripps Research Institute Molecular Screening Center, 2013)
